Measurements as given in PubChem BioAssay (NCI).
Compounds without any hit were thinned out: in the full panel of roughly 79,000, 15% have a hit. Cut-off read from the data, not from the text of the source: active = growth inhibition above about 70%; inactive = the rest. Where a SMILES comes first, the peptide text is derived from it. The star is where a group is joined. Boc = CC(C)(C)OC(=O)*

Assays:
[1] = NCI Yeast Anticancer Drug Screen. Data for the rad50 strain (AID 155);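 note: 0% = growth of vehicle-only cultures of the same strain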; conditions: S. cerevisiae rad50 strain growth inhibition, hits give high values; at 50.0 µM unless noted
How it was run: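 Compounds were tested on a yeast strain with an engineered DNA damage repair alteration; the reported value is growth inhibition normalised to vehicle treatment.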

[2] = NCI Yeast Anticancer Drug Screen. Data for the mec2-1 strain (AID 157); conditions: S. cerevisiae mec2-1 strain, hits give high values; at 50.0 µM unless noted
How it was run: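 Vehicle-treated cultures served as reference for growth inhibition of compound-exposed mec2-1 yeast.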

[3] = NCI Yeast Anticancer Drug Screen. Data for the sgs1 mgt1 strain (AID 161);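 note: 0% = growth of cultures given vehicle only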; conditions: S. cerevisiae sgs1 mgt1 strain, hits give high values; at 50.0 µM unless noted
How it was run: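 Genetically altered yeast, compound exposure, growth inhibition relative to vehicle.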

[4] = NCI Yeast Anticancer Drug Screen. Data for the cln2 rad14 strain (AID 165);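 note: 0% = growth equal to vehicle treated cultures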; conditions: S. cerevisiae cln2 rad14 strain, hits give high values; at 50.0 µM unless noted
How it was run: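 Each compound was tested on cln2 rad14 yeast. Inhibition of growth was calculated against vehicle-exposed controls.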

[5] = NCI Yeast Anticancer Drug Screen. Data for the bub3 strain (AID 167); conditions: S. cerevisiae bub3 mutant strain, hits give high values; at 50.0 µM unless noted
How it was run: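 Growth of a checkpoint-deficient yeast mutant is measured after compound exposure. Values represent inhibition relative to vehicle.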

[6] = NCI Yeast Anticancer Drug Screen. Data for the mlh1 rad18 strain (AID 175); conditions: S. cerevisiae mlh1 rad18 strain growth inhibition, hits give high values; at 50.0 µM unless noted
How it was run: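 Vehicle-treated cultures served as the reference for growth inhibition in a yeast strain carrying DNA damage repair alterations exposed to each compound.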

Measured: growth inhibition

N=C1OCCN1/N=C/c1ccc([N+](=O)[O-])o1
inactive: [1] 33.4% | [2] -2.3% | [3] 66.8% | [4] -3.5% | [5] 20.6% | [6] 52.2%

ClC1c2cccc3cccc(c23)C1Cl (centres undefined)
inactive: [1] 6.95% | [2] 8.75% | [3] -0.6% | [4] 4.45% | [5] 7.5% | [6] 10.7%

CC1CC(C)OC(c2ccc(Cl)cc2)O1 (centres undefined)
inactive: [1] 20.8% | [2] 14.5% | [3] 17.2% | [4] -28.8% | [5] -2.15% | [6] 19.1%

COc1cc2c(cc1OC)C(=O)/C(=C/c1cc(OC)c(OC)c(OC)c1)C2
inactive: [1] -33.8% | [2] -35.5% | [3] -69.8% | [4] -38.6% | [5] -12.8% | [6] -69%

O=c1[nH]cnc2c1ncn2C1CCCO1 (centres undefined)
inactive: [1] -14.2% | [2] -3.3% | [3] -2.9% | [4] -24.1% | [5] 17.4% | [6] 0.9%

CC1C(c2ccccc2)OCCN1CN1C(=O)c2ccccc2C1=O (centres undefined)
inactive: [1] 10.8% | [2] 17.4% | [3] 12.4% | [4] 21.8% | [5] 17.1% | [6] -3.6%

OC(c1ccc(Cl)cc1)c1ccccn1 (centres undefined)
inactive: [1] 1.7% | [2] -9% | [3] -7.3% | [4] -17% | [5] -18.9% | [6] -8.75%

COC(=O)C(Cc1c[nH]c2ccccc12)NC(=O)C(Cc1c[nH]c2ccccc12)NC(=O)C(Cc1c[nH]c2ccccc12)NC(=O)C(Cc1c[nH]c2ccccc12)NC(=O)C(Cc1c[nH]c2ccccc12)NC(=O)C(Cc1c[nH]c2ccccc12)NC(=O)OC(C)(C)C (centres undefined) (Boc-WWWWWW-OMe; configuration not given here)
inactive: [1] -6.8% | [2] -12.7% | [3] -18.4% | [4] 7.25% | [5] 8.25% | [6] 16.4%

O=C(CCC1OCCO1)Nc1cc([N+](=O)[O-])ccc1OCc1ccccc1
inactive: [1] -1.9% | [2] 4.5% | [3] 6.25% | [4] -8.2% | [5] -1.35% | [6] 7.6%

O=C(O)c1c(-c2nccc3ccccc23)[nH]c(-c2ccccc2)c1S(=O)(=O)O
inactive: [1] -23.1% | [2] 5.7% | [3] -18.9% | [4] -35.3% | [5] -24.4% | [6] 21.6%

N#CC(C(=O)/C(=N/Nc1nc(=S)[nH]n1N)C(C#N)c1ccccc1)c1ccccc1 (centres undefined)
inactive: [1] -23.8% | [2] -1.45% | [3] -30.8% | [4] 14.8% | [5] -19.1% | [6] -10.2%

C[N+]12CCCCC1C(CN1C(=O)c3ccccc3C1=O)CCC2 (centres undefined)
inactive: [1] 0.65% | [2] -6.05% | [3] 35.7% | [4] 10.9% | [5] 28.8% | [6] -40%

OCC(O)COc1ccc(Cl)cc1 (centres undefined)
inactive: [1] -5% | [2] -12.8% | [3] -1.25% | [4] 2.05% | [5] 6.4% | [6] 9%

O=C1CSC(c2cc([N+](=O)[O-])ccc2Cl)N1c1nncs1 (centres undefined)
inactive: [1] 22.1% | [2] 15.6% | [3] 37.2% | [4] 19.1% | [5] 21.7% | [6] 28.4%

CC1(C)OCC(C2OC3OC(C)(C)OC3C2N)O1 (centres undefined)
inactive: [1] 10.8% | [2] 10.7% | [3] 11.1% | [4] -2.95% | [5] 21.8% | [6] 5.4%

Cc1nc(CO)c(-c2ccc([N+](=O)[O-])cc2)o1
inactive: [1] 0.4% | [2] -4% | [3] -8.75% | [4] -20.4% | [5] -13.1% | [6] -1.5%

COc1cccc(N(CN2CC=CC2=O)C(C)=O)c1
inactive: [1] -1.65% | [2] 6.3% | [3] 10.6% | [4] 18.6% | [5] -16.8% | [6] -44.3%

CC(C)=CCCC(C)CCO (centres undefined)
inactive: [1] -5.1% | [2] -4.75% | [3] -15.4% | [4] 16.4% | [5] -16.6% | [6] 3.25%

CCOP(=O)(OCC)C(C)(CC)N/C(=N/C(NC(C)=O)(C(F)(F)F)C(F)(F)F)NC1=NC(C(F)(F)F)(C(F)(F)F)N=C(C(F)(F)F)O1 (centres undefined)
inactive: [1] 1.65% | [2] 4.65% | [3] -26.8% | [4] 5.3% | [5] -3.1% | [6] -34.1%

CCOC(=O)c1c(-c2ccc([N+](=O)[O-])cc2)c(C=O)n(-c2ccccc2)c1C
inactive: [1] 4.2% | [2] -5.45% | [3] -0.55% | [4] -21.8% | [5] 36.9% | [6] 6.7%

CC1CC(C)(O)C2C3(C)CCCC2(COC3=O)C12CCC1(CCOC1=O)O2 (centres undefined)
inactive: [1] 0.9% | [2] -23.5% | [3] 25.3% | [4] 3.8% | [5] -0.6% | [6] 2.9%

C=C(C)CC(=O)O.CC(=O)[CH-]C(C)=O.CC(=O)[CH-]C(C)=O.CC(=O)[CH-]C(C)=O.[Zn+2].[Zn]
inactive: [1] 30.2% | [2] 10.8% | [3] 16.2% | [4] 6.8% | [5] -0.85% | [6] 21.1%

CC(=O)Nc1cc(Cl)ccc1[N+](=O)[O-]
inactive: [1] 8.95% | [2] 9.35% | [3] 27.9% | [4] 1.25% | [5] 17.4% | [6] 5.95%

COc1ccc(NC(=O)CC(=O)N2N=C(N3c4ccccc4Sc4ccccc43)CC2c2ccccc2)cc1 (centres undefined)
inactive: [1] 8.65% | [2] -4.1% | [3] 0.8% | [4] 14.2% | [5] 4.8% | [6] -3.6%

O=C(ON=C1C=CC(=NOC(=O)c2ccccc2)C=C1)c1ccccc1
inactive: [1] 10.2% | [2] -20.6% | [3] 9.35% | [4] 17.3% | [5] 1.15% | [6] 7.6%

CCOCCC(=O)OCCCl
inactive: [1] 29.2% | [2] 9.4% | [3] 13.3% | [4] 10.1% | [5] 15.7% | [6] 22.9%

N#CC1(OC2CCCCO2)Cc2ccccc2C1 (centres undefined)
inactive: [1] 16.8% | [2] 2.45% | [3] -13.3% | [4] -48.9% | [5] -5.45% | [6] -1.15%

CCOC(=O)C1(C#N)C(C#N)(C#N)C1(CC)CC (centres undefined)
inactive: [1] -11.2% | [2] 19.6% | [3] -1.55% | [4] 10.3% | [5] -6.4% | [6] -20.8%

CC1(C)CC2(Nc3ccccc3N2)C2=C(O1)C(=O)OC2
inactive: [1] 9.45% | [2] -8.25% | [3] -18.7% | [4] -1.3% | [5] -6.15% | [6] -10.6%

COc1ccc(C2OC3=C(Nc4cc(C)c(C)cc4N3)C2=O)cc1 (centres undefined)
inactive: [1] 11.2% | [2] -8.05% | [3] 2.05% | [4] -1.35% | [5] -22.3% | [6] 13.8%

CCOC(=O)c1c(C)[nH]c(C(=O)CCN(C)C)c1C
inactive: [1] 7.35% | [2] 0.2% | [3] 17.4% | [4] -33.9% | [5] 2.1% | [6] 0.65%

CC(C)(C)C(=O)CC(=O)C(F)(F)C(F)(F)C(F)(F)F.CC(C)(C)C(=O)CC(=O)C(F)(F)C(F)(F)C(F)(F)F.CC(C)(C)C(=O)CC(=O)C(F)(F)C(F)(F)C(F)(F)F.[La]
inactive: [1] 2.85% | [2] -0.9% | [3] -3.95% | [4] -8.85% | [5] -3.95% | [6] 18.8%

Cn1cc(C(=O)c2ccccc2)cc(C(=O)c2ccccc2)c1=O
inactive: [1] -3.05% | [2] -12.1% | [3] -6.05% | [4] 1.5% | [5] -15.2% | [6] -36.5%

Cc1cc(Cl)cc2c1OC(C)OC2=O (centres undefined)
inactive: [1] -7.85% | [2] 0.2% | [3] -17.6% | [4] -5.6% | [5] 11.6% | [6] 28.6%

c1ccc2cnncc2c1
inactive: [1] 0.35% | [2] -0.55% | [3] -11.8% | [4] 4.35% | [5] 11.7% | [6] 0.25%

COC(=O)C1NC(=O)C(N2C(=O)c3ccccc3C2=O)=CSC1(C)C (centres undefined)
inactive: [1] -15.8% | [2] -3.05% | [3] 1.15% | [4] -11.6% | [5] -48% | [6] -7.2%

C#CCC(C(=O)OC)N(CC)CC (centres undefined)
inactive: [1] 25.6% | [2] -21.9% | [3] 41.4% | [4] 0.55% | [5] 46.1% | [6] 33.7%

CCCC1OC(c2cc3c(cc2Br)OCO3)OCC1CC (centres undefined)
inactive: [1] -4.5% | [2] -8.9% | [3] 9.25% | [4] 3.1% | [5] 23.1% | [6] -4.7%

Cc1ccc(S(=O)(=O)/N=S(/Cc2ccccc2)c2c(C)cccc2C)cc1 (centres undefined)
inactive: [1] 20.9% | [2] 2.65% | [3] 20.6% | [4] 17.6% | [5] -0.75% | [6] 3.3%
